According to PubChem BioAssay AID504339 (National Center for Advancing Translational Sciences (NCATS), 2011):
Screen size: about 390,000 compounds; about 17,000 (4.4%) were called active. About 8% were inconclusive and are not listed. Calls follow the shape of the dose curve; as a rule, active = well fitted inhibition curve with a large enough effect; inconclusive = small, poorly fitted or top-dose-only effect; inactive = no such curve, though single readings can be large or run the other way. The sample as a whole holds a higher share of actives than the screen did.

Biological target: Lysine-specific demethylase 4A (Homo sapiens) (UniProt O75164)
Test: qHTS Assay for Inhibitors of JMJD2A-Tudor Domain; also: nearly all actives have a fitted effect of over 50% in size
Conditions: AlphaScreen JMJD2A-Tudor / H3K4me3 peptide binding; series mostly up to 114 µM; activity change, negative = inhibition: at the top concentration
% is scaled to controls: 0 for no effect and ±100 for the full control effect; potency is read from the fitted curve at half-maximal effect.

Chain of Lysine-specific demethylase 4A (Homo sapiens) (O75164 whole entry, looked up, the tested form may be a part): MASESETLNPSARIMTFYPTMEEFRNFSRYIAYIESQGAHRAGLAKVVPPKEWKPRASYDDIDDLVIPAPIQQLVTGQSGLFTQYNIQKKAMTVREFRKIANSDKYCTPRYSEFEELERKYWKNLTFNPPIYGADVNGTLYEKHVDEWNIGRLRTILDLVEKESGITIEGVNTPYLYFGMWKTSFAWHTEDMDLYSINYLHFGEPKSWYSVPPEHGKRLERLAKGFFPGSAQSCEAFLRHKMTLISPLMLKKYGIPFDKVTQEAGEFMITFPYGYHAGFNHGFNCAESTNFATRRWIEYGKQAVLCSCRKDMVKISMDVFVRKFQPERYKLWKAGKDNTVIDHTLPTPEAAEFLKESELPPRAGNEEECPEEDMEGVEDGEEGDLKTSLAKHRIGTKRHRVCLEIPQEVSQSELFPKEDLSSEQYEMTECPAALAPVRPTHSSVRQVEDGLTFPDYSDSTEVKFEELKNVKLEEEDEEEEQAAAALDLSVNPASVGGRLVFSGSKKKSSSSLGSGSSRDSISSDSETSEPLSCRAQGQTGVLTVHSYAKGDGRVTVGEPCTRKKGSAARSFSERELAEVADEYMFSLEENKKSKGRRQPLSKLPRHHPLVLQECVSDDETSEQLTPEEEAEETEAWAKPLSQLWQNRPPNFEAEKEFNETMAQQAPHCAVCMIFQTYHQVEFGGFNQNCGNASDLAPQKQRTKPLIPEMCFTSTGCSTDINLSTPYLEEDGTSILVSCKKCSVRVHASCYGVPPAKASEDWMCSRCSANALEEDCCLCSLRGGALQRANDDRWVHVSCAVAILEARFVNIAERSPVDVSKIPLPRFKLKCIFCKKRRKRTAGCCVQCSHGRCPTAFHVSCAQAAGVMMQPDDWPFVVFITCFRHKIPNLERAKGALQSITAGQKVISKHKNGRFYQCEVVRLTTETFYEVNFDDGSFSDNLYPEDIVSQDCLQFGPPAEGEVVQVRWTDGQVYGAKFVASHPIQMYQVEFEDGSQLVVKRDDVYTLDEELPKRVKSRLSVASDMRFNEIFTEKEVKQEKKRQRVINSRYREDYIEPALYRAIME

Structure (SMILES)	activity change, negative = inhibition	Potency
Cn1nc(-c2ccccc2)c(-c2ccccc2)c(C(=O)Nc2ccc(S(N)(=O)=O)cc2)c1=O	-18.9% (inactive)	–
Cc1ccnc2nc(C(=O)Nc3nnc(-c4ccccc4)o3)nn12	-18% [at 57.1 µM] (inactive)	–
COc1ccccc1OCC(=O)OCc1cc(-c2ccco2)on1	-15.5% (inactive)	–
CCN1/C(=C/C(=S)Nc2ccccc2)Sc2ccccc21	–	50.1 µM (active)
COc1ccc(CCNC(=O)c2cn(C)c3ccc(S(=O)(=O)N(C)C4CCCCC4)cc3c2=O)cc1OC	-4.33% (inactive)	–
COc1cc(OC)cc(-c2nc3nc(C)c(CCC(=O)Nc4ccc(C)cc4)c(C)n3n2)c1	-21.2% (inactive)	–
CN(C)S(=O)(=O)N1CCN(c2ccc([N+](=O)[O-])cc2)CC1	-14.7% (inactive)	–
COc1cccc(C(=O)NC2=NC(c3ccc(N(C)C)cc3)CC(=O)N2)c1 (stereo not given)	-21.2% (inactive)	–
CCC(=O)Nc1ccccc1-c1nc2ccccc2n(CC(=O)Nc2ccc(C)c(C)c2)c1=O	-12.6% (inactive)	–
C=Cc1ccc(Cn2c(C(=O)O)c(CNC3CCCC3)c3ccc(C)cc32)cc1	-29.7% (inactive)	–
Cc1cc(OCCN2CCCC2)cc(C(C)C)c1	–	5.01 µM (active)
COCCN(Cc1ccco1)C(=O)Cn1ncc2c([nH]c3ccccc32)c1=O	-21.5% (inactive)	–
CCNS(=O)(=O)c1ccc(NC(=O)CSc2nc(-c3ccco3)cc(C(F)(F)F)n2)cc1	-13.4% (inactive)	–
O=C(CCc1[nH]c2ccccc2c1Sc1ccccc1)N(CCO)CCO	–	79.4 µM (active)
COc1ccc(-c2nc(CN3CCC(C(=O)NCCN(CC(C)C)CC(C)C)CC3)c(C)o2)cc1OC	-9.76% (inactive)	–
CCc1ccccc1N(C)C(=O)C1CCCN(c2ncnc3onc(-c4ccc(F)cc4)c23)C1 (stereo not given)	-0.647% (inactive)	–
CCc1ccc2oc(-c3ccc(NC(=O)c4cc5ccccc5o4)cc3)nc2c1	3.27% (inactive)	–
CN(C(=O)CN(CCO)CC(=O)N(C)C(C)(C)Cc1ccccc1)C(C)(C)Cc1ccccc1	-18.7% (inactive)	–
CCn1c(SCC(=O)NC2=NCCS2)nnc1C(C)NC(=O)c1ccccc1F (stereo not given)	0.714% (inactive)	–
Cc1cccc(C(=O)N2CCN(S(=O)(=O)N3CCCCC3)CC2)c1	1.46% (inactive)	–
CC(=NNC(=S)N1CCCCCC1)c1ccccn1	–	11.2 µM (active)
COc1cccc2c1cc1c(=O)n(CC(=O)N3CCN(c4cccc(Cl)c4)CC3)nc(C)n12	-10.5% (inactive)	–
O=C(Nc1nnc(Cc2ccccc2)s1)c1cnccn1	–	50.1 µM (active)
COC(=O)COc1ccc2c(c1C)O/C(=C\c1ccco1)C2=O	-23.9% (inactive)	–

Structure (SMILES)	activity change, negative = inhibition	Potency
CC(C)Oc1ccc(CCc2nnc(SCC(=O)O)n2-c2ccccc2)cc1	-11.2% (inactive)	–
O=C1Cc2cc(S(=O)(=O)Nc3ccc(OC(F)(F)F)cc3)cc3c2N1CCC3	-14.3% (inactive)	–
S=C(NNC(=S)NC1CC2C=CC1C2)NC1CC2C=CC1C2 (stereo not given)	–	3.16 µM (active)
O=C(N/N=C/c1cccc(OC(=O)c2ccc([N+](=O)[O-])cc2)c1)c1cccnc1	-9.12% (inactive)	–
CC(=O)N1CCCc2cc(S(=O)(=O)N3CCC(C(=O)NC4CCCCC4)CC3)ccc21	-7.74% (inactive)	–
CCCn1ccc2c(OCC(=O)NCc3ccc(F)cc3)cccc2c1=O	4.22% (inactive)	–
CCCN(C(=O)Cn1cc(S(=O)(=O)N2CCN(c3ccccc3F)CC2)c2ccccc2c1=O)c1cccc(C)c1	-9.25% (inactive)	–
Cc1cc(C)cc(OCC(=O)Nc2c(C(=O)c3ccccc3)oc3ccccc23)c1	12.7% (inactive)	–
CCCCN1CC(c2nc3ccccc3n2CCCCOc2ccc(C)cc2C)CC1=O (stereo not given)	-5.96% (inactive)	–
C[n+]1ccc(/C=C/c2c[nH]c3ccccc23)cc1	-0.69% (inactive)	–
COc1cccc(-n2c(=S)sc3c(=O)n(-c4ccccc4C)c(SCC(=O)O)nc32)c1	-2.8% (inactive)	–
COC(=O)c1cc(NC(=O)c2cnc(SC)nc2-c2ccccc2)cc(C(=O)OC)c1	-3.53% (inactive)	–
O=[N+]([O-])c1ccccc1/C=N/n1c(COc2ccccc2)n[nH]c1=S	–	50.1 µM (active)
N#C/C(=C\c1ccccc1F)c1nc2ccccc2c(=O)[nH]1	-15.7% (inactive)	–
CN(C)c1cc[n+](Cc2ccccc2)cc1	7.22% (inactive)	–
CCOC(=O)c1nc(-c2ccc3c(c2)OCO3)[nH]c1C	-12.5% (inactive)	–
O=C1CC(c2nnc(Cc3ccc(Cl)cc3)o2)CN1c1ccccc1 (stereo not given)	-16.1% (inactive)	–
CC(=O)c1c(C)n(S(=O)(=O)c2ccc(Cl)cc2)c2ccc(NS(=O)(=O)c3ccc(Cl)cc3)cc12	-18% (inactive)	–
COc1cc(C=NNC(=O)c2cccnc2)ccc1OC(=O)c1ccccc1F	-20.1% (inactive)	–
Cc1cccc(NC(=O)CSc2nc3c(oc4ccccc43)c(=O)n2-c2ccc(F)cc2)c1	-0.727% (inactive)	–
O=C(Nc1ccccc1Cl)N1CCC(CN2CCCCC2)CC1	3.85% (inactive)	–
COc1ccc(NC(=O)N2CCCn3nc(C)cc32)cc1OC	-11% (inactive)	–
COc1ccc(-c2nn(-c3ccccc3)cc2/C=C2/SC(=S)N(CCCC(=O)O)C2=O)c(C)c1	–	44.7 µM (active)
Cc1ccc(NC(=O)Cn2c(=O)n(-c3ccccc3)c(=O)c3c4c(sc32)CCCC4)cc1	-2.39% (inactive)	–

Structure (SMILES)	activity change, negative = inhibition	Potency
Cc1cc(C(=O)O)ccc1[N+](=O)[O-]	-15.9% (inactive)	–
COc1ccc(OC)c(Nc2nc(-c3ccc(O)c(O)c3)cs2)c1	–	10 µM (active)
Cc1ccc(CCNC(=O)C2CCN(c3nnc(-n4cccc4CNc4ccc(C)cc4)s3)CC2)cc1	-31.3% (inactive)	–
O=C(c1ccc(CSc2ccccc2)cc1)N1CCCCCC1	-5.41% (inactive)	–
Cc1ccc(F)cc1S(=O)(=O)N1CCC(c2nc3ccccc3s2)CC1	8.18% (inactive)	–
Brc1ccc(/C=N/N2CCN(C3c4ccccc4-c4ccccc43)CC2)s1	-16.7% (inactive)	–
CCc1ccccc1NC(=O)Cn1c(=O)n(-c2cccc(C)c2)c(=O)c2c1c1cc(OC)ccc1n2C	7.93% (inactive)	–
CCOC(=O)NNc1cc(C(F)(F)F)ccn1	-14.5% (inactive)	–
CN(C(=O)CSc1nc2ccccc2n1Cc1ccccc1C#N)c1ccccc1	-17.2% (inactive)	–
Cc1ccc(C(=O)N2CC(=O)Nc3ccc(F)cc3C2c2ccc(F)cc2)cc1 (stereo not given)	-6.29% (inactive)	–
C=CC1=C(C(=O)O)N2C(=O)[C@@H](NC(=O)/C(=N\OCC(=O)O)c3csc(N)n3)[C@H]2SC1	–	20 µM (active)
Cc1ccc(N(CC(=O)NCc2ccc(Cl)cc2)S(=O)(=O)N(C)C)cc1	-8.33% (inactive)	–
Cn1c(CC2Sc3ccccc3NC2=O)nnc1SCC(=O)c1ccc(Cl)cc1 (stereo not given)	–	25.1 µM (active)
CC(=O)Oc1ccc(C(C)=O)c2c1OCCO2	-12.2% (inactive)	–
O=C(O)c1ccc2c(c1)N(Cc1ccc(F)cc1)C(=O)c1ccccc1S2=O (stereo not given)	-20.8% (inactive)	–
CC1(C)CC(N2CCN(C(c3ccccc3)c3ccccc3)CC2)=CC(=[N+]2CCCCC2)C1	–	25.1 µM (active)
CCc1ccc(S(=O)(=O)Nc2ccc(C)c(NS(C)(=O)=O)c2)cc1	8.31% (inactive)	–
Cc1c(NC(=O)CN(C)CC(=O)Nc2ccc(F)c(F)c2F)c(=O)n(-c2ccccc2)n1C	5.56% (inactive)	–
O=C(NCCc1csc(-c2ccc(C(F)(F)F)cc2)n1)C(=O)Nc1ccc(F)c(Cl)c1	-12.9% (inactive)	–
CCN(c1ccccc1)S(=O)(=O)c1cc(C(=O)NCc2ccccn2)ccc1C	-17.2% (inactive)	–
CCC(=O)N1CCc2cc(Br)cc(S(=O)(=O)Nc3ccc(C)cc3C)c21	-6.73% (inactive)	–
Cn1nnc2c(N3CCN(c4ccccc4)CC3)ncnc21	-9.42% (inactive)	–
CCS(=O)(=O)N1CCC(n2c(C)nc3cccnc32)CC1	-7.47% (inactive)	–
CSCc1nnc(NC(=O)c2ccc(S(=O)(=O)N3CCCCC3C)cc2)o1 (stereo not given)	–	50.1 µM (active)

Structure (SMILES)	activity change, negative = inhibition	Potency
C=CCCC(=O)Nc1nc(C)c(-c2csc(Nc3ccc(Cl)cc3)n2)s1	–	63.1 µM (active)
CCn1c(C)c(C)c2cc(C(=O)N3CCN(c4cccc(C)c4C)CC3)ccc21	–	31.6 µM (active)
COc1ccc(CNC(=O)Cn2nnc(-c3ccccc3F)n2)cc1	-11.6% (inactive)	–
CCCC(=O)N1c2ccc(-c3csc(N)n3)cc2CC1C (stereo not given)	-22.4% (inactive)	–
CN(Cc1cccc2ncccc12)C(=O)CC1C(=O)NCCN1Cc1ccc(F)cc1 (stereo not given)	-4.9% (inactive)	–
COCCn1c(SCC(=O)Nc2nc(C)cs2)nnc1C(C)C	-6.34% (inactive)	–
Cc1cc(Cl)ccc1NC(=O)Cc1ccc(NC(=O)N2CCCCc3ccccc32)cc1	-24% (inactive)	–
Cc1nnc(SCC2=C(C(=O)O)N3C(=O)C(NC(=O)Cn4nc(C)c(Cl)c4C)C3SC2)s1 (stereo not given)	-6.9% (inactive)	–
COc1ccc(OC)c(-n2nnc3c(sc4nc(C)c(Br)c(C)c43)c2=O)c1	-12.3% (inactive)	–
N#C/C(=C/c1cccc([N+](=O)[O-])c1)c1nnc2n1CCCCC2	-10.6% (inactive)	–
O=c1[nH]c(CSc2ncc(-c3ccc(F)cc3)n2Cc2ccco2)nc2ccccc12	–	35.5 µM (active)
CC(C)(C)C(=O)OCc1nc(-c2ccc(O)c(O)c2)cs1	–	3.55 µM (active)
O=C(O)CSc1nnc(-c2ccc3c(c2)OCO3)n1-c1ccccc1	-4.9% (inactive)	–
COc1ccc(CCNC(=O)COC(=O)c2cc(=O)c3ccccc3o2)cc1	5.23% (inactive)	–
CC(OC(=O)c1ccc(Cl)cc1O)C(=O)NCCC1=CCCCC1 (stereo not given)	-8.22% (inactive)	–
CCCC(=O)Nc1ccc(NC(=O)c2sc3ccccc3c2Cl)cc1	-8.17% (inactive)	–
Clc1ccc(CSc2nncn3c2cc2occc23)cc1	–	39.8 µM (active)
Cc1c(OC(C)C(=O)N[C@@H](Cc2ccccc2)C(=O)O)ccc2c3c(c(=O)oc12)CCCC3 (stereo not given in full)	-10.9% (inactive)	–
Cc1cccc(NC(=O)Cn2cc(S(=O)(=O)Cc3ccccc3Cl)c3ccccc32)c1	-14.9% (inactive)	–
Cc1cc(-c2ccc(C)c(S(=O)(=O)N3c4ccccc4CC3C)c2)on1 (stereo not given)	11.7% (inactive)	–
CCC(C)(C)NC(=O)C(c1ccc(OC)cc1)N(C(=O)CCC(=O)Nc1cc(C)on1)c1ccc(OC)cc1OC (stereo not given)	-17.6% (inactive)	–
CC1CCCC(N2CCN(C(=O)c3ccc(F)cc3)CC2)C1 (stereo not given)	–	10 µM (active)
OCCNc1nc2ccccc2n1-c1ncnc2sc3c(c12)CCC3	-15.2% (inactive)	–
